Where “and” joins values, the source holds several entries; their conditions need not be identical. Equal values may be shown once. About 83,000 compounds went through this panel and 20% of them were active in at least one assay; those are over-represented in the sample as a whole.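 Plates (96-well) were seeded with cells, treated with compound at one concentration, and incubated for 48 hours before percent growth was determined.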 Calls of active or inactive are those of the source. Rule for the calls: active = growth percent below 10; inactive = the rest.
What was measured:
Experiment in all cases: NCI-60 one-dose screen, 48 h (100 = growth as untreated, 0 = no growth, -100 = all killed)
Details in all cases: 10 µM unless noted
HCT-15 colon = system: HCT-15 colon
HT29 colon = system: HT29 colon
SNB-75 CNS = system: SNB-75 CNS
SNB-19 CNS = system: SNB-19 CNS
U251 CNS = system: U251 CNS
PC-3 prostate = system: PC-3 prostate
SK-MEL-5 melanoma = system: SK-MEL-5 melanoma
UACC-62 melanoma = system: UACC-62 melanoma
LOX IMVI melanoma = system: LOX IMVI melanoma
SK-MEL-28 melanoma = system: SK-MEL-28 melanoma
SK-MEL-2 melanoma = system: SK-MEL-2 melanoma
EKVX NSCLC = system: EKVX NSCLC
SN12C renal = system: SN12C renal
TK-10 renal = system: TK-10 renal
ACHN renal = system: ACHN renal
CAKI-1 renal = system: CAKI-1 renal
A498 renal = system: A498 renal
CCRF-CEM leukemia = system: CCRF-CEM leukemia
MOLT-4 leukemia = system: MOLT-4 leukemia
UO-31 renal = system: UO-31 renal

Measured: growth

S=C(S)N1CCCC1
inactive: HCT-15 colon 107% | HT29 colon 76.7% and 22.4% | SNB-75 CNS 113% and 89% | SNB-19 CNS 99.1% and 100% | U251 CNS 85.1% and 49% | PC-3 prostate 84.7% and 82.8% | SK-MEL-5 melanoma 79.7% and 67.8% | UACC-62 melanoma 90.9% and 105% | LOX IMVI melanoma 108% and 90.2% | SK-MEL-28 melanoma 95.1% and 107% | SK-MEL-2 melanoma 98% and 99.7% | EKVX NSCLC 114% and 99% | SN12C renal 96.4% and 109% | TK-10 renal 96.5% and 96.3% | ACHN renal 125% and 110% | CAKI-1 renal 124% | A498 renal 72.5% and 102% | CCRF-CEM leukemia 65.5% and 70.7% | MOLT-4 leukemia 98.7% and 107%

Cc1ccc(S(=O)(=O)NCN2C(=O)c3ccccc3C2=O)cc1
inactive: HCT-15 colon 99.3% | HT29 colon 104% | SNB-75 CNS 96.9% | SNB-19 CNS 111% | U251 CNS 103% | PC-3 prostate 102% | SK-MEL-5 melanoma 112% | UACC-62 melanoma 111% | LOX IMVI melanoma 109% | SK-MEL-28 melanoma 111% | SK-MEL-2 melanoma 106% | EKVX NSCLC 119% | SN12C renal 98% | UO-31 renal 92.3% | TK-10 renal 108% | CAKI-1 renal 95.1% | A498 renal 111% | CCRF-CEM leukemia 91% | MOLT-4 leukemia 93.6%

Cc1cccc(/C=C\C(=O)c2ccc(Cl)cc2)c1
inactive: HCT-15 colon 89.5% and 96.6% | HT29 colon 84.1% and 90.9% | SNB-75 CNS 98.9% and 115% | SNB-19 CNS 91.6% and 101% | U251 CNS 80.3% and 98.9% | PC-3 prostate 89.6% and 83.7% | SK-MEL-5 melanoma 108% and 94.8% | UACC-62 melanoma 96.8% and 103% | LOX IMVI melanoma 89.2% and 91.6% | SK-MEL-28 melanoma 106% and 111% | SK-MEL-2 melanoma 94.9% and 100% | EKVX NSCLC 91.1% and 94.3% | SN12C renal 94.9% and 97% | UO-31 renal 68.3% and 86.1% | TK-10 renal 75.5% and 85.3% | CAKI-1 renal 90.1% and 85.1% | A498 renal 78.9% and 54.4% | CCRF-CEM leukemia 84.3% and 68.8% | MOLT-4 leukemia 90.2% and 55%

CN(Cc1ccccc1)Cc1ccccc1
inactive: HCT-15 colon 103% | HT29 colon 102% | SNB-75 CNS 87.4% | SNB-19 CNS 106% | U251 CNS 99% | PC-3 prostate 103% | SK-MEL-5 melanoma 104% | UACC-62 melanoma 101% | LOX IMVI melanoma 95.1% | SK-MEL-28 melanoma 110% | SK-MEL-2 melanoma 104% | EKVX NSCLC 102% | SN12C renal 101% | UO-31 renal 93% | TK-10 renal 88.2% | CAKI-1 renal 93.9% | A498 renal 114% | CCRF-CEM leukemia 115% | MOLT-4 leukemia 122%

C#CCN(C)Cc1ccccc1
inactive: HCT-15 colon 104% and 103% | HT29 colon 108% and 113% | SNB-75 CNS 106% and 115% | SNB-19 CNS 102% | U251 CNS 105% and 101% | PC-3 prostate 100% and 105% | SK-MEL-5 melanoma 102% and 106% | UACC-62 melanoma 92.3% | LOX IMVI melanoma 96.9% and 102% | SK-MEL-28 melanoma 111% and 114% | SK-MEL-2 melanoma 97.5% and 104% | EKVX NSCLC 104% and 95.2% | SN12C renal 95.7% and 82.5% | UO-31 renal 87.2% and 93.2% | TK-10 renal 101% and 231% | CAKI-1 renal 99% and 69.1% | A498 renal 126% and 96.3% | CCRF-CEM leukemia 95.2% and 131% | MOLT-4 leukemia 106% and 101%

Nc1ccc(N=Nc2ccc(S(=O)(=O)O)cc2)cc1S(=O)(=O)O
inactive: HCT-15 colon 102% and 96.7% | HT29 colon 118% and 96.2% | SNB-75 CNS 106% and 81.6% | SNB-19 CNS 96.5% | U251 CNS 99.6% and 95.5% | PC-3 prostate 92.2% and 74% | SK-MEL-5 melanoma 111% and 103% | UACC-62 melanoma 104% and 94.8% | LOX IMVI melanoma 93.7% and 92.1% | SK-MEL-28 melanoma 109% and 104% | SK-MEL-2 melanoma 98.7% and 82.5% | EKVX NSCLC 96.3% and 109% | SN12C renal 105% and 96.1% | UO-31 renal 81.4% and 93.4% | TK-10 renal 115% and 97.6% | CAKI-1 renal 79.6% and 88.4% | A498 renal 102% and 111% | CCRF-CEM leukemia 83.6% and 46.6% | MOLT-4 leukemia 108% and 117%

CC(=O)c1ccccc1O
inactive: HCT-15 colon 112% and 105% and 223% | HT29 colon 107% and 99.2% and 111% | SNB-75 CNS 107% and 93% and 97.7% | SNB-19 CNS 102% and 105% and 94.1% | U251 CNS 108% and 98.7% and 104% | PC-3 prostate 102% and 83.5% and 91.7% | SK-MEL-5 melanoma 100% and 102% | UACC-62 melanoma 101% and 105% | LOX IMVI melanoma 100% and 92.7% and 103% | SK-MEL-28 melanoma 103% and 91.7% and 109% | SK-MEL-2 melanoma 107% and 98.5% and 111% | EKVX NSCLC 99.7% and 108% and 104% | SN12C renal 98.1% and 104% and 98.7% | TK-10 renal 104% and 95.9% and 95.7% | ACHN renal 105% and 101% and 104% | CAKI-1 renal 92.5% and 99.4% and 87.3% | A498 renal 92.5% and 86.6% | CCRF-CEM leukemia 107% and 104% and 101% | MOLT-4 leukemia 88.1% and 91.6% and 104%

COc1ccccc1NC(=O)OCC#CCOC(=O)Nc1ccccc1OC
inactive: HCT-15 colon 114% and 88.6% | HT29 colon 100% and 103% | SNB-75 CNS 92.9% and 84.7% | SNB-19 CNS 104% and 88.7% | U251 CNS 97.4% and 96.4% | PC-3 prostate 102% and 89.3% | SK-MEL-5 melanoma 94.2% and 88.6% | UACC-62 melanoma 83.7% and 73.2% | LOX IMVI melanoma 96.9% and 100% | SK-MEL-28 melanoma 106% and 88.1% | SK-MEL-2 melanoma 95.2% and 95% | EKVX NSCLC 99% and 96.1% | SN12C renal 107% and 92.4% | UO-31 renal 71.4% and 80.2% | TK-10 renal 99.2% and 91.2% | ACHN renal 104% and 100% | A498 renal 87.5% and 92.8% | CCRF-CEM leukemia 83.1% and 91.5% | MOLT-4 leukemia 72.4%

Source: PubChem BioAssay (NCI)
